PINK1 modulator = modulators of PINK1 expression | AID 624263 | PINK1 immunofluorescence, high-content cytometry, 24 h | Potency, µM (highest dose often 76.6 µM), for the others: top-dose activation (PINK1 increase), hits mostly activators | 410,000 tested, 0.2% active; active = well fitted activation curve with a large enough effect; inconclusive = small, poorly fitted or top-dose-only effect; cell line not stated here; also: % of control where 0% means no effect; nearly all actives have a fitted effect of over 65% in size
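Stable cell line treated 24 h with compounds at 5 concentrations (CCCP controls), then fixed and immunostained for PINK1 plus nuclear and cell stains; PINK1 immunofluorescence quantified by laser-scanning microplate cytometry.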
Sfp PPTase inh = inhibitors of Bacillus subtilis Sfp phosphopantetheinyl transferase. AID 1490. Biochemical Sfp PPTase activity, qHTS. Potency, µM, for inactives: largest response in the series, negative = inhibition, hits mostly inhibitors. 310,000 tested, 3.5% active;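 also: the enzyme is Sfp with the accession as filed and its product quenches rhodamine fluorescence; 0% = enzyme reaction without inhibitor and -100% = no enzyme wells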
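Sfp 15 nM + cpd, 15 min RT; start w/ rhodamine-CoA 5 uM, BHQ-2-YbbR 12.5 uM (final); 50 mM Hepes pH 7.6, 10 mM MgCl2, 0.01% NP-40, 0.01% BSA; read 525/598 nm at 0 and 30 min.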
VP16 counter = inhibits Gal4-VP16 luciferase reporter, ROR gamma counter-screen; Drosophila S2 Gal4-VP16 UAS-luciferase, luminescence, 20 h; 310,000 tested, 3.5% active; Potency, µM (highest dose often 53.6 µM), for the others: at the highest dose activity, negative = inhibition, usual class: inhibitors;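 also: Gal4-VP16 expression switched on by copper sulfate through the metallothionein promoter; % is scaled to controls: 0 for no effect and ±100 for the full control effect; nearly all actives have a fitted effect of over 50% in size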
RORg inh = ROR gamma (mouse) transcription inhibition. P51450. Drosophila S2 Gal4-RORgamma UAS-luciferase reporter, 20 h. Potency, µM (top dose mostly 53.6 µM), for the others: at the top dose activity change, negative = inhibition, usual class: inhibitors. 310,000 tested, 5.4% active; also: % is scaled to controls: 0 for no effect and ±100 for the full control effect; nearly all actives have a fitted effect of over 60% in size
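Drosophila Schneider cells stably carrying a metallothionein-driven Gal4 DBD–ROR gamma fusion and a UAS-Photinus luciferase reporter were exposed to compound for 1 hr, then induced with copper sulfate (700 uM final) for 20 hr at ambient temperature before luminescence reading.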
Epigenetic derep = regulators of epigenetic silencing causing reporter derepression in mouse cells. murine LDR cells, GFP reporter derepression, 30 h. Potency, µM (series often up to 53.9 µM), without a hit: at the highest dose GFP activation, hits mostly activators. 280,000 tested, 0.2% active. AID 1865; also: % of control where 0% means no effect; nearly all actives have a fitted effect of over 60% in size
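Murine LDR cells bearing a silenced CMV-driven GFP reporter were exposed to compound for 30 h at 37 C. After PBS washes, GFP-positive cells (20-120 um objects) counted by laser-scanning microplate cytometry.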
ClpP mod = qHTS Assay for Activators of ClpP. ATP-dependent Clp protease proteolytic subunit (Bacillus subtilis (strain 168)), P80244. purified B. subtilis ClpP, FRET peptide cleavage, 20 min. Potency, µM (highest dose often 57.5 µM), for inactives: top-dose activity change, negative = active. 340,000 tested, 1.9% active; active = well fitted falling curve with a large enough effect; inconclusive = small, poorly fitted or top-dose-only effect; inactive = no such curve, though single readings can be large or run the other way; also: the source files actives as falling curves though it sought activators and does not explain the sign; nearly all actives have a fitted effect of over 65% in size
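ClpP 10 microg/mL final, pH 8 Tris/KCl buffer with BSA, glycerol, Tween-20; compound pinned in; FRET-FV substrate; RT 20 min; Ex320/Em430; ΔFRET vs ADEP 5.8 microM, DMSO, no enzyme.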
* hit, by the source's call; u = inconclusive; x = not tested or not shown; [ ] = remark or other dose. Sampled rows, rich in hits. Any-hit rate of the full collection: about 8.1%. Unless noted, calls follow the shape of the dose curve; as a rule, active = well fitted curve in the direction sought with a large enough effect; inconclusive = small, poorly fitted or top-dose-only effect, or another doubt; inactive = no such curve, though single readings can be large; an effect the other way counts as inactive or inconclusive. Potency is read from the fitted curve at half-maximal effect.

SMILES	PINK1 modulator	Sfp PPTase inh	VP16 counter	RORg inh	Epigenetic derep	ClpP mod
O=S(=O)(c1ccc(Cl)c(NC(=S)Nc2cccc(O)c2)c1)N1CCOCC1	-1%	u	-2%	-1%	-1%	-2%
COc1ccc(CCCC(=O)N/N=C/c2cccc(OC)c2O)cc1C	-1%	-4%	0.13µM*	0.22µM*	-2%	-1%
O=C(N/N=C/c1cc([N+](=O)[O-])ccc1O)C1CC1	1%	23%	7.9µM*	1.8µM*	2%	2%
Cc1ccc(-c2nnc(NC(=O)CCS(=O)(=O)c3ccccc3)o2)c(C)c1	3%	x	x	x	x	2%
Cc1c(CCC(=O)O)c(=O)oc2cc3occ(-c4ccc(F)cc4)c3cc12	-1%	-11%	u	2.8µM*	0%	-14%
CCS(=O)(=O)Nc1cc(C(=O)N2CCCN(C=O)CC2)c2c(c1)nc(-c1ccccc1)n2C	0%	x	x	x	x	x
Cc1ccc(OCC(=O)N/N=C/C=C/c2ccco2)c(Br)c1	1%	50µM*	x	x	x	-1%
CSc1cccc(NC(=S)N(CCN(C)C)C(C)c2ccncc2)c1 (stereo not drawn)	3%	20%	-3%	u	0%	1%
O=C(N/N=C/C(Br)=C\c1ccccc1)c1cccs1	1%	u	3%	-35%	5%	x
Cc1ccc(-n2nc(CO)c(C(=O)NC(C)CCCc3ccccc3)n2)cc1 (stereo not drawn)	0%	x	x	x	1%	32µM*
CCN(CC)c1ccc(NC(=O)CN2CCN(S(=O)(=O)c3ccc(C(C)C)cc3)CC2)cc1	-1%	x	x	x	1%	-14%
C[C@@]12CCC=C[C@H]1[C@H](c1ccc(F)c(/C=C/c3ccccc3)c1)N(Cc1ccccc1)C2=O	10%	-7%	-6%	8%	2%	28µM*
Cc1ccc(CNC(=O)CSc2nc3ccccc3[nH]2)cc1	-1%	-10%	x	x	x	0%
CCCCCCCCCCn1c2c(c(=N)c3c1CCC3)CCC2	-1%	28µM*	3.2µM*	8.9µM*	-1%	-1%
COc1ccccc1C(=O)CSc1nccn1C	0%	56µM*	u	-29%	x	x
Cc1ncc2c(c1CNC(=O)c1ccccc1F)CCN(C(=O)c1[nH]c3ccc(Cl)cc3c1C)C2	4%	x	x	x	x	x
CCCCS(=O)(=O)CC(O)CSc1nc(-c2ccc(C)cc2)cc(-c2ccccc2)c1C#N (stereo not drawn)	2%	x	x	x	-1%	3.5µM*
CN1CCN(C(=O)c2ccc3c(c2)N(Cc2ccc(C(F)(F)F)cc2)C(=O)c2ccccc2S3)CC1	0%	x	x	x	3%	-4%
COc1ccc(N2CCC(CNC(=S)Nc3cc(C)ccc3C)C2)cc1 (stereo not drawn)	2%	-3%	10µM*	1.8µM*	0%	-1%
O=C(N/N=C/c1cc([N+](=O)[O-])ccc1O)c1cccc2cc[nH]c12	u	6%	3.5µM*	1.4µM*	2%	2%
CCc1ccc(-n2nc(CO)c(C(=O)NCCOC)n2)cc1	1%	x	x	x	-3%	13µM*
CC(C)NC(=S)N1CCN(Cc2ccc3c(c2)OCO3)CC1	-1%	8%	1%	3%	3%	x
CC(=O)N(C)c1ccc(N=Cc2cc3c(cc2[N+](=O)[O-])OCO3)cc1	6%	x	x	x	x	x
O=C(Cc1ccccc1F)Nc1nc(-c2ccc(F)cc2)cs1	6%	0%	1%	u	x	x
COCC(C)NC(=O)CCS(=O)(=O)c1nc(-c2ccc(OC)cc2)cc(C(F)(F)F)n1 (stereo not drawn)	-3%	6%	x	2%[0.365 µM]	2%	6%
SMILES	PINK1 modulator	Sfp PPTase inh	VP16 counter	RORg inh	Epigenetic derep	ClpP mod
COc1ccc(N2CCN(C(=O)c3cc4cc5ccc(Cl)cc5nc4o3)CC2)cc1	1%	x	x	x	-4%	-5%
O=C(Cn1nc(C(F)F)cc1C(F)F)NNC(=S)Nc1ccc([N+](=O)[O-])cc1	1%	7%	u	10µM*	6%	x
CCOC(=O)c1[nH]c2ccc(F)cc2c1NC(=O)C(C)N1CCc2cc(OC)c(OC)cc2C1 (stereo not drawn)	-1%	3%	-3%	8%	2%	20µM*
Cc1ccc(C)c(NC(=S)N2CCC(c3nc4ccccc4s3)CC2)c1	4%[38.3 µM]	-1%	6.3µM*	2.8µM*	1%	2%
CC(=O)N(C1=C(N)C(=O)c2ccccc2C1=O)C(C)C	1%	u	0%	11µM*	-2%	x
O=S(=O)(NCCc1ccccc1)c1ccccc1Br	x	1%	-13%	17%	x	x
CSc1nc(=S)cc(C)[nH]1	-3%	35µM*	-6%	u	3%	x
COc1cccc(/C=N/NC(=O)C(=O)NCc2cccnc2)c1O	1%	23%	u	11µM*	2%	u
CCOC(=O)c1c(NC(C)=O)c2c3c(sc2n1Cc1nc(-c2ccc(Cl)cc2)oc1C)CCCC3	1%	x	x	x	1%	-1%
O=c1[nH]cc(N=Cc2cc(Cl)cc(Cl)c2O)c(=O)[nH]1	0%	10%	13µM*	11µM*	x	-3%
CCOC(=O)N1CCc2cc(OC)c(OC)c3c2c1cc1cc(OC)c(OC)cc13	-7%	x	x	x	x	28µM*
COc1ccc(CN2CCOc3ccc(CN4CCC(O)CC4)cc3C2)c(OC)c1OC	-1%	x	x	x	x	x
CCOC(=O)C1=C(C)N=c2s/c(=C/c3ccc(OCC(=O)O)cc3)c(=O)n2C1c1cc(OC)c(OC)c(OC)c1 (stereo not drawn)	3%	-8%	6%	9%[1.91 µM]	x	-2%
N#Cc1cccc(NC(=O)CSc2sc3c(O)cc(=O)[nH]c3c2C#N)c1	3%	u	-4%	-1%	x	x
O=C1C2=CC[C@H]3C(=O)N(Cc4ccccc4)C(=O)[C@@H]3[C@@H]2[C@H](O)[C@@H]2O[C@H]12	x	u	u	2.2µM*	1%[10.1 µM]	x
Cc1ccccc1-c1nc(S(=O)(=O)c2ccc(Br)cc2)c(NCc2cccnc2)o1	u	-7%	-7%	0%	1%	-19%
Cn1cc(/C=N/NC(=O)c2cccc([N+](=O)[O-])c2)c2ccccc21	14%	9%	u	0.5µM*	2%	-4%
CC1=NN(C(=O)c2csc(C)c2C)C(O)(C(F)(F)F)C1 (stereo not drawn)	0%	-2%	4.5µM*	5.6µM*	5%	6%
O=C(Nc1nc(-c2ccccn2)cs1)Nc1ccc(F)cc1F	17%	11µM*	u	3.5µM*	x	-2%
